The record followed here is PubChem BioAssay AID463173 (ICCB-Longwood Screening Facility, Harvard Medical School, 2010).

Screen size: about 52,000 compounds; about 4,300 (8.3%) were called active. Cut-off read from the data, not from the text of the source: active = survival mostly below about 52% (no sharp cut-off); inactive = mostly above about 56%. Many of the other results were omitted from the sample, so actives are more common in it than they were.

In this assay the test system is DeltatarO mutant. In words: growth inhibition of S. aureus wild type versus tarO mutant, primary screen, teichoic acid synthesis inhibitors, RN4220, OD600 (AID 463173). Conditions: OD600, 18 h, hits give low values, screened at 18.75 µg/mL (by protocol).
As for `Cn1c(=O)n(C)c2cc(NS(=O)(=O)c3ccc(Cl)cc3)c(NCc3ccccc3)cc21`, the survival is 117% (inactive).

With `COc1cccc(CN(C(=O)c2ccc(C(C)(C)C)cc2)C2CCS(=O)(=O)C2)c1` (configuration not stated), the survival was 70% (inactive). With `Cc1ccc2nc(/C(C#N)=C/c3ccc(-c4ccc(C(=O)OC(C)C)cc4)o3)[nH]c2c1` the figure was 36% (active); with `COc1cccc(-c2cc(C(F)(F)F)n3nc(C)c(-c4ccccc4)c3n2)c1`, 79% (inactive); with `CN(C)C(=O)c1c(N)no[n+]1[O-]`, 56% (active).

`CCN1CCN(c2cc(C)c3cc(NC(=O)c4cc(OC)cc(OC)c4)ccc3n2)CC1`: the survival was 47% (active). On to `Cc1cc(C)cc(NC(=O)Cn2c(=O)n(CC(=O)NCCc3ccccc3)c(=O)c3ccccc32)c1`, for which the survival is 62% (inactive). `O=C(O)Cn1nc(N2CCN(c3ccc(F)cc3)CC2)ccc1=O`: the survival was 84% (inactive). Turning to `CCC(=O)Nc1ccc(C)cc1-c1nc2ccccc2n(CC(=O)c2ccc(C)cc2)c1=O`, the survival was 68% (inactive). With `COc1ccccc1CN1C(=O)C(=O)c2cccc(C)c21` the figure was 103% (inactive); with `CCOC(=O)c1ccc(NC(=O)c2cc(=O)c3ccc(C)c(C)c3o2)cc1`, 45% (active); with `CC1(C)CC(=O)c2cc(C(=O)Nc3ccc(Br)cc3)c(=O)n(-c3ccc(Cl)cc3)c2C1`, 42% (active). For `CCOC(=O)c1ccccc1NC(=O)CSc1nccn1Cc1ccco1` the value was 75% (inactive); for `O=C(Cn1c(=O)n(Cc2ccco2)c(=O)c2oc3ccccc3c21)Nc1ccc(F)c(Cl)c1`, 44% (active). For `COc1ccc(OCC(=O)Nc2ccc(-c3nc4ncccc4o3)cc2)cc1`, the survival was 84% (inactive). For `CCN(CC)Cn1nc(-c2ccccc2Cl)oc1=S`, the survival was 77% (inactive).

Take `CCCSc1nnc2c(n1)OC(c1ccc(Br)s1)Nc1ccccc1-2` (configuration not stated): the survival is 53% (inactive).

`COc1ccc(CCNC(=O)c2ccc(Cn3c(=O)c4ccccc4n(Cc4cccc(F)c4)c3=O)cc2)cc1OC`: the survival is 78% (inactive). On to `COCCn1c(CNC(=O)c2cccc(C)c2)nc2cccnc21`, for which the survival is 95% (inactive).

Take `COc1ccc(-c2cn3c(n2)sc2cc(C(=O)NCCCN4CCN(C)CC4)ccc23)cc1`: the survival is 95% (inactive). With `C=CCn1c(SC)nc2c1c(=O)[nH]c(=O)n2C`, the survival is 94% (inactive). With `CCCCNC(=O)CSc1c2c(nc3ccc(Cl)cc13)CCCC2` the figure was 38% (active); with `COC(=O)c1cc2sccc2n1Cc1nc(-c2cccc(Cl)c2)oc1C`, 83% (inactive). With `CCOc1ccc(N(C(=O)c2ccc(C)cc2)S(=O)(=O)c2ccc3c(c2)n(C)c(=O)n3C)cc1` the figure was 45% (inactive). Turning to `Cc1ccccc1-c1nnc(SCC(=O)N(C)C2CCCCC2)o1`, the survival is 67% (inactive). With `Oc1cccc(N=Cc2sc(=S)n(C3CCCCC3)c2O)c1` the figure was 84% (inactive); with `COc1ccc2nc(N(Cc3cccnc3)C(=O)c3ccc4c(c3)OCCO4)sc2c1`, 65% (inactive). For `Cc1ccc(C)c(N2CCN(C(=O)c3ccc4[nH]c(C)c(C)c4c3)CC2)c1` the value was 80% (inactive); for `COc1ccc(C)cc1Nc1nc2ccccc2c2nnc(C)n12`, 135% (inactive). For `O=C(c1cccn1-c1nnc(N2CCCC2)s1)N1CCN(c2ccc(Cl)cc2)CC1` the value was 63% (inactive); for `CC1CCCN(c2ncnc3c2nnn3C)C1` (configuration not stated), 75% (inactive); for `O=C(Nc1ccc2nc(SCCOc3ccccc3Cl)sc2c1)c1cccs1`, 49% (inactive). For the molecule `Cc1cc(=O)[nH]c(Nc2nc3ccccc3[nH]2)n1`, the survival was 71% (inactive).

For `Cc1ccc(C(=O)Nc2nnc(S(=O)(=O)N3CCCCCC3)s2)cc1`, the survival is 79% (inactive). For `CCSc1ncc(Cl)c(C(=O)N(Cc2ccccc2Cl)C2CCS(=O)(=O)C2)n1` (configuration not stated), the survival is 83% (inactive).

On to `COc1ccc(CC(=O)NCc2nc3cccnc3n2Cc2ccccc2)cc1`, for which the survival was 80% (inactive). `CCOC(=O)c1ccccc1NC(=O)N1CCc2c(sc(C)c2CC)C1c1ccccc1` (configuration not stated): the survival is 124% (inactive). For `COc1ccc(NC(=O)Nc2cn(CC(C)C)c(=O)c3ccccc23)c(OC)c1`, the survival is 91% (inactive). Turning to `Cc1c(NC(=O)c2ccc(-c3cccc([N+](=O)[O-])c3)o2)cccc1-c1nc2cc(Cl)ccc2o1`, the survival is 52% (inactive). For `CN(C)c1ccc(CNC(=O)CCCN2C(=O)CCn3nc(-c4cn(C)c5ccccc45)cc32)cc1` the value was 17% (active).

With `CCC(C)c1ccc(NC(=O)CSc2nncn2N)cc1` (configuration not stated), the survival is 76% (inactive). On to `Cc1c(Cl)cccc1-n1c(CCC(=O)O)ccc1-c1cccs1`, for which the survival is 35% (active). For `COCCNC(=O)C(=O)NCC(c1ccc2c(c1)OCO2)N1CCOCC1` (configuration not stated) the value was 0% (active); for `Cc1ccc2onc(CC(=O)Nc3cccc(C(F)(F)F)c3)c2c1`, 54% (inactive). Consider `Oc1c(C(c2ccccc2)N2CCC3(CC2)OCCO3)sc2nc(-c3ccco3)nn12` (configuration not stated), for which the survival was 69% (inactive). Take `Cc1ccc(-c2c3c(=O)n(C)c(=O)n(C)c3c3c(C(F)(F)F)nc4ccccc4n23)cc1`: the survival was 77% (inactive). For `Cc1ccc(CCNC(=O)c2ccc3c(c2)nc2n3CCOC2)cc1` the value was 86% (inactive). As for `CCCCn1c(SCC(=O)NCc2ccc(C)cc2)nc2c(sc3ccccc32)c1=O`, the survival is 89% (inactive).

As for `CCn1c(CNC(=O)c2ccccc2)n[nH]c1=S`, the survival was 86% (inactive). Turning to `CCc1ccc(OCC(=O)Nc2ccc(Cl)c(-c3nc4cc(C)cc(C)c4o3)c2)cc1`, the survival is 35% (active). With `Cc1c(Cl)cccc1Nc1nc2ccc(C(=O)c3ccccc3)cc2n2cnnc12`, the survival was 77% (inactive). As to `Cc1ccc(CNC(=O)c2oc3c(c2C)-c2nn(Cc4ccc(Cl)cc4)cc2CC3)cc1`, the survival is 57% (inactive). In the case of `CCCOc1ccc(-c2nonc2NC(=O)c2ccco2)cc1OCCC`, the survival is 111% (inactive). For `Cc1ccc(O)c(NC(=O)c2cc(-c3ccc4c(c3)OCO4)on2)c1` the value was 71% (inactive); for `Cc1ccc(Nc2cc(=O)[nH]c(=O)[nH]2)cc1C`, 72% (inactive); for `COc1cccc(CNC(=O)CSc2nc(=O)[nH]c3c2CCCC3)c1`, 85% (inactive). Take `CN1CCN(Cc2c(O)ccc3cc(-c4ccccc4)c(=O)oc23)CC1`: the survival is 105% (inactive).

For the molecule `Cc1nn(-c2ccccc2)c(=O)c2ccccc12`, the survival was 92% (inactive).

Take `CCc1cccc(NC(=O)CCNS(=O)(=O)c2cccc3nonc23)c1`: the survival is 97% (inactive). As to `O=C(CN1CCC(NC(=O)NC2CCCCC2)CC1)Nc1cccc(I)c1`, the survival is 100% (inactive). Consider `COC(=O)c1sccc1S(=O)(=O)N(CC(=O)Nc1ccc(C)c(F)c1)c1ccc(C)c(C)c1`, for which the survival is 17% (active). Regarding `Clc1ccc(Nc2c(-c3ccccc3Cl)nc3ccc(Cl)cn23)cc1`, the survival was 45% (inactive). Consider `Cc1ccc(Cn2c(CNC(=O)c3cccc(C)c3)nc3ccccc32)cc1`, for which the survival was 96% (inactive). For `COc1ccc(C(CC(=O)Nc2cc(Cl)c(OC)cc2OC)N2Cc3ccccc3C2=O)cc1` (configuration not stated) the value was 0% (active); for `Cc1nc2nc(SCC(=O)Nc3ccccc3Cl)nn2c(C)c1Cc1ccccc1`, 20% (active); for `Cc1ccccc1OCC(=O)Nc1ccc(-c2nc3ncccc3o2)cc1`, 60% (inactive).

Consider `COc1cc(CN(C(=O)c2ccccc2F)C2CCS(=O)(=O)C2)cc(OC)c1OC` (configuration not stated), for which the survival is 46% (inactive). For `Cc1cc(NC(=O)Nc2csc3c2CCCC3)ccc1Br` the value was 44% (inactive); for `CN(C(=O)c1nn(C)c2c1CS(=O)(=O)c1ccccc1-2)c1cccc(Cl)c1`, 64% (inactive). With `Cc1ccccc1C(=O)Nc1sc2c(c1C(=O)N1CCCCC1)CCC(C(C)(C)C)C2` (configuration not stated) the figure was -2% (active); with `O=C(O)c1cccnc1N1CCOCC1`, 84% (inactive); with `COc1cccc(Nc2cc(C)nc3ccccc23)c1`, 109% (inactive). For `COc1cccc(Cn2nnc3c(=O)[nH]c(C4CCN(C(=O)c5ccccc5Cl)CC4)nc32)c1` the value was 14% (active); for `CCOC(=O)c1ccc(-c2ccc(C=C(C#N)C#N)o2)cc1`, 87% (inactive); for `Cc1ccccc1OC(=O)c1snnc1C`, 90% (inactive). As to `CCOC(=O)c1c(-c2cccs2)csc1NC(=O)C(F)(F)F`, the survival is 70% (inactive). For `COc1ccc(NC(=O)c2sc3nc[nH]c(=O)c3c2C)cc1` the value was 75% (inactive); for `O=C(CSc1nc2cc3ccccc3cc2[nH]1)Nc1cccc(C(F)(F)F)c1`, 74% (inactive).

For `COc1cccc(OC(=O)N2CCOCC2)c1`, the survival is 103% (inactive). Consider `CCCCN1C(=O)C(O)(CC(=O)c2ccc(CC)cc2)c2cc(Br)ccc21` (configuration not stated), for which the survival is 32% (active). With `COc1ccc2oc(=O)c(C(=O)NCCc3c(C)[nH]c4ccc(F)cc34)cc2c1` the figure was 46% (inactive); with `CCn1cc(C(=O)OCC(=O)Nc2cc(C)cc(C)c2)c(=O)c2ccc(C)nc21`, 64% (inactive). For `COc1ccc2c(c1)c1c(c(=O)n(-c3cc(Cl)ccc3C)c(=O)n1CC(=O)N1CCCC1)n2C`, the survival was 83% (inactive). Regarding `COc1ccccc1NC(=O)N1CCN(Cc2nc3ccc(C)cc3o2)CC1`, the survival is 84% (inactive). Regarding `CNC(=O)c1c(NC(=O)c2ccc(S(=O)(=O)N3CCCC(C)C3)cc2)sc2c1CCC2` (configuration not stated), the survival was 92% (inactive). Consider `COc1ccc2c(c1)sc1ncc(C(=O)NCc3ccccc3F)c(=O)n12`, for which the survival is 101% (inactive).

Consider `CC(=O)c1ccc(NC(=O)CCCSc2nc(-c3ccco3)cc(C(F)(F)F)n2)cc1`, for which the survival is 98% (inactive). For `CN(C)CCN(Cc1ccccc1)S(=O)(=O)c1ccc(-c2cc(C(F)(F)F)on2)s1` the value was 87% (inactive). `Cc1ccc(-c2cc(C(=O)N3CCN(S(=O)(=O)c4ccc(Br)s4)CC3)[nH]n2)c(C)c1`: the survival was 70% (inactive). For `CCc1nnc(NC(=O)c2nc(S(=O)(=O)Cc3cccc(C)c3)ncc2Cl)s1` the value was 31% (active).

For the molecule `COc1cc(CNCCSc2nnnn2C)cc(Cl)c1OCc1ccccc1`, the survival is 44% (active).

As for `COC(=O)CN1C(=O)CSc2ccc(S(=O)(=O)Nc3cccc(C)c3C)cc21`, the survival is 63% (inactive).
